Rows were chosen to be rich in hits. Some 1.6% of all compounds tested hit in one or more screens of this group.
HTR5A ag – HTR5A agonism, opioid heterodimer counter-screen; activation, % at 9.3 µM; 340,000 compounds, 0.61% hits; AID 504692; P47898; HTR5A agonist assay, luminescence, cell-based; in the data active = activation mostly above about 9.5%, no sharp cut-off; inactive = mostly below about 7.6%;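 note: 0% = cells with vehicle only and 100% = reference agonist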
HTR2A ag – mouse HTR2A agonism via beta-arrestin recruitment. P35363. CHO-K1 mHTR2A beta-arrestin complementation, luminescence; percent of 30 µM serotonin response. activation, % at 7.6 µM. AID 624169. 360,000 compounds, 0.66% hits;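 active = activation above a run cutoff, the mean activation of all tested compounds plus 3 SD, cut at about 14% in these data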;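 note: 0% = plate median of compound wells and 100% = 30 µM serotonin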
Target sequence (P35363 whole entry, looked up): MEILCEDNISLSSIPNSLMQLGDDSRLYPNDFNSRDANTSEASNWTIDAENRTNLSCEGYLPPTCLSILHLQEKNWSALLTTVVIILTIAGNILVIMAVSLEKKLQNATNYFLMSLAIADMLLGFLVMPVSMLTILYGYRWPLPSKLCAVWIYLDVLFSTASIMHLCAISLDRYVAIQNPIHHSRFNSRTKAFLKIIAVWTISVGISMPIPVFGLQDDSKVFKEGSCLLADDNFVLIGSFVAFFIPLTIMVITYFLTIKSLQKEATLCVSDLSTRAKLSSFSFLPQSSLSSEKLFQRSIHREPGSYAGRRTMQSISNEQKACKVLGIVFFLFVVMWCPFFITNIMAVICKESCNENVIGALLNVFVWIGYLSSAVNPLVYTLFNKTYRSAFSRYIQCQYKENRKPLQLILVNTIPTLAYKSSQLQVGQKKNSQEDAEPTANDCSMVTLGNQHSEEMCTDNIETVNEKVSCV
MOR-DOR ag – OPRM1-OPRD1 heterodimerization agonism; P35372+P41143; cells, luminescence; activation, % at 9.3 µM; 340,000 compounds, 0.3% hits; in the data active = activation above about 18%;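 note: 0% = vehicle-treated cells and 100% = reference agonist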
HTR5A inv ctr – counter-screen for OPRM1-OPRD1 inverse agonists: human HTR5A inverse agonism; inhibition, % at 9.3 µM; 340,000 compounds, 0.083% hits; HTR5A cell line, luminescence; P47898; in the data active = inhibition mostly above about 23%, no sharp cut-off; inactive = mostly below about 18%;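 note: 0% = cells with DMSO and 100% = no-cell wells with DMSO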
OPRM1-OPRD1 inv – inverse agonists of human mu-delta opioid receptor heterodimerization; P35372+P41143; inhibition, % at 9.3 µM; cell-based MOR-DOR heterodimer luminescence, inverse agonism; AID 504357; 340,000 compounds, 0.21% hits; in the data active = inhibition above about 22%, passing the limit was not always enough;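 note: 0% = cells with DMSO and 100% = wells without cells with DMSO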
The depositor's hits bear a star.

For CSCC(C)N1CCC(CCC(=O)NC2CC2)CC1 (stereo not drawn) the results were HTR5A ag 12*, HTR2A ag -3, MOR-DOR ag -4, HTR5A inv ctr 9 and OPRM1-OPRD1 inv 20.
For CCCCn1c(NC(=O)C2CCCCC2)nc2ccccc21 the results were HTR5A ag -1, HTR2A ag 3, MOR-DOR ag 1, HTR5A inv ctr 3 and OPRM1-OPRD1 inv -4.
CSc1cccc(NC(=O)CNC(=O)c2ccc3c(c2)OCO3)c1 was read as HTR5A ag 10*, HTR2A ag -3, MOR-DOR ag -1, HTR5A inv ctr 24 and OPRM1-OPRD1 inv 4.
`COc1ccc(NS(=O)(=O)c2cccc(C(=O)NCC(c3ccccc3)N(C)C)c2)cc1` (stereo not drawn) gave HTR5A ag 1, HTR2A ag -13, MOR-DOR ag 3, HTR5A inv ctr 0 and OPRM1-OPRD1 inv -18.
O=C(NC1CCS(=O)(=O)C1)c1ccc(S(=O)(=O)N2CCCCC2)cc1 (stereo not drawn) was read as HTR5A ag -4, HTR2A ag 3, MOR-DOR ag 0, HTR5A inv ctr -36 and OPRM1-OPRD1 inv 2.
For CCOC(=O)C1(CCOc2ccccc2)CCN(Cc2ccc(CO)o2)CC1 the results were HTR5A ag -2, HTR2A ag -9, MOR-DOR ag 3, HTR5A inv ctr 6 and OPRM1-OPRD1 inv -20.
`COc1ccc(C=O)cc1Oc1nc(Cl)ncc1F` gave HTR5A ag -4, HTR2A ag -5, MOR-DOR ag -2, HTR5A inv ctr 12 and OPRM1-OPRD1 inv 8.
Screening CC(=O)NC(Cc1ccccc1C)C(=O)NC1CCN(c2nnnn2-c2ccccc2)CC1 (stereo not drawn) returned HTR5A ag 3, HTR2A ag 7, MOR-DOR ag -1, HTR5A inv ctr -9 and OPRM1-OPRD1 inv 6.
O=C(O)COCC(=O)Nc1ccc(-n2cnnn2)cc1 was read as HTR5A ag 11*, HTR2A ag 0, MOR-DOR ag 1, HTR5A inv ctr -27 and OPRM1-OPRD1 inv -6.
Screening COc1ccccc1NC(=O)CSc1nncn1N returned HTR5A ag 13*, HTR2A ag 11, MOR-DOR ag -2, HTR5A inv ctr -2 and OPRM1-OPRD1 inv 10.
Screening O=C(O)CSCC(=O)N1CCN(c2ccnc3cc(Cl)ccc23)CC1 returned HTR5A ag 11*, HTR2A ag 3, MOR-DOR ag -2, HTR5A inv ctr -39 and OPRM1-OPRD1 inv 11.
CC1(C)Cc2cccc(OCC(=O)Nc3ccc(OCC(N)=O)cc3)c2O1 was read as HTR5A ag 10, HTR2A ag 3, MOR-DOR ag -2, HTR5A inv ctr -26 and OPRM1-OPRD1 inv 7.
Screening COc1ccc(N(C(=O)CCl)C(C(=O)NCCc2ccccc2)c2cccs2)cc1 (stereo not drawn) returned HTR5A ag 55*, HTR2A ag 7, MOR-DOR ag 68*, HTR5A inv ctr -66 and OPRM1-OPRD1 inv -360.
`O=C(NC1CCCC1)C1c2ccccc2OCC(=O)N1Cc1cccnc1` (stereo not drawn) gave HTR2A ag 6.
Cc1ccc(S(=O)(=O)N/N=C\c2ccc3c(c2)OCO3)c(C)c1 was read as HTR5A ag 11*, HTR2A ag -8, MOR-DOR ag 3, HTR5A inv ctr -10 and OPRM1-OPRD1 inv -13.
C=CCNc1nc(N2CCCCC2)c(C#N)c2c1CN(Cc1ccccc1)CC2 was read as HTR5A ag 0, HTR2A ag 39*, MOR-DOR ag -1, HTR5A inv ctr -11 and OPRM1-OPRD1 inv 5.
For O=C(c1cccc(C(F)(F)F)c1)N1CCN(S(=O)(=O)c2ccc(Cl)s2)CC1 the results were HTR5A ag 4, HTR2A ag -3, MOR-DOR ag 6, HTR5A inv ctr 8 and OPRM1-OPRD1 inv -32.
For CC1(C(=O)OCC(=O)NCCNC(=O)COC(=O)C2(C)CC2(Cl)Cl)CC1(Cl)Cl (stereo not drawn) the results were HTR5A ag 12*, HTR2A ag 2, MOR-DOR ag -1, HTR5A inv ctr -24 and OPRM1-OPRD1 inv 6.
For CC(C)c1ccc(S(=O)(=O)/N=C2/C=C(Sc3ncn[nH]3)C(=O)c3ccccc32)cc1 the results were HTR5A ag 3, HTR2A ag 1, MOR-DOR ag 25*, HTR5A inv ctr 19 and OPRM1-OPRD1 inv -127.
Screening Cc1ccc(S(=O)(=O)c2ccc(-n3nc(C)cc3N)cc2)cc1 returned HTR2A ag 3.
Screening CC1CC(C)CN(C(=O)CSc2nc(Cc3cccs3)nc3ccccc23)C1 (stereo not drawn) returned HTR5A ag 12*, HTR2A ag -1, MOR-DOR ag 0, HTR5A inv ctr -12 and OPRM1-OPRD1 inv 1.
OCCC1CN(Cc2cccc3c2OCO3)CCN1C1CCCCC1 (stereo not drawn) was read as HTR5A ag 5, HTR2A ag 0, MOR-DOR ag 6, HTR5A inv ctr -25 and OPRM1-OPRD1 inv -41.
For CCC1Nc2ncnc(N3CCN(c4ccccc4)CC3)c2N(Cc2ccc(Br)cc2)C1=O (stereo not drawn) the results were HTR5A ag -29, HTR2A ag -39, MOR-DOR ag -13, HTR5A inv ctr 79* and OPRM1-OPRD1 inv 79*.
Screening CCOc1cc(C(=O)N/N=C/c2ccoc2)cc(OCC)c1OCC returned HTR5A ag 4, HTR2A ag -3, MOR-DOR ag -3, HTR5A inv ctr -13 and OPRM1-OPRD1 inv 10.
`Cc1csc2c(N3CCN(C(=O)c4ccc(C(C)(C)C)cc4)CC3)ncnc12` gave HTR5A ag 8, HTR2A ag 2, MOR-DOR ag 3, HTR5A inv ctr -6 and OPRM1-OPRD1 inv -17.
For Clc1ccc(CN2CCc3c([nH]c4ccccc34)C2)cc1Cl the results were HTR5A ag 14*, HTR2A ag 3, MOR-DOR ag 10, HTR5A inv ctr -52 and OPRM1-OPRD1 inv -50.
For CCOc1ccc(NC(=O)c2ccc(NC(=S)NC3CCCCC3)cc2)cc1 the results were HTR5A ag 9.9*, HTR2A ag 0, MOR-DOR ag 11, HTR5A inv ctr -27 and OPRM1-OPRD1 inv -56.
Screening c1ccc(CN2CCN(c3ncnc4nc[nH]c34)CC2)cc1 returned HTR5A ag 0, HTR2A ag 24*, MOR-DOR ag -2, HTR5A inv ctr -1 and OPRM1-OPRD1 inv 10.
Screening CC(C)(C)CN1CCN(CC#Cc2ccccc2)CC1CCO (stereo not drawn) returned HTR5A ag -2, HTR2A ag -1, MOR-DOR ag 2, HTR5A inv ctr 7 and OPRM1-OPRD1 inv -12.
Screening CC(=O)Nc1cccc(-c2ccnc3c2CC(C)(C(=O)NCc2cccs2)O3)c1 (stereo not drawn) returned HTR2A ag 7.
For CCC(=O)Nc1cccc(SC)c1 the results were HTR5A ag 13*, HTR2A ag 4, MOR-DOR ag 3, HTR5A inv ctr 15 and OPRM1-OPRD1 inv -17.

Assay outcomes: PubChem, The Scripps Research Institute Molecular Screening Center
